# According to PubChem BioAssay AID1721 (National Center for Advancing Translational Sciences (NCATS), 2009):
# The campaign covered roughly 290,000 compounds. About 1,100 (0.38%) were called active. Calls follow the shape of the dose curve; as a rule, active = well fitted inhibition curve with a large enough effect; inconclusive = small, poorly fitted or top-dose-only effect, or another doubt; inactive = no such curve, though single readings can be large or run the other way. For the sample, actives were picked, then their nearest neighbours and some compounds at random.
# Target: Pyruvate kinase (Leishmania mexicana) (UniProt Q27686)
# Sequence (Q27686 whole entry, looked up): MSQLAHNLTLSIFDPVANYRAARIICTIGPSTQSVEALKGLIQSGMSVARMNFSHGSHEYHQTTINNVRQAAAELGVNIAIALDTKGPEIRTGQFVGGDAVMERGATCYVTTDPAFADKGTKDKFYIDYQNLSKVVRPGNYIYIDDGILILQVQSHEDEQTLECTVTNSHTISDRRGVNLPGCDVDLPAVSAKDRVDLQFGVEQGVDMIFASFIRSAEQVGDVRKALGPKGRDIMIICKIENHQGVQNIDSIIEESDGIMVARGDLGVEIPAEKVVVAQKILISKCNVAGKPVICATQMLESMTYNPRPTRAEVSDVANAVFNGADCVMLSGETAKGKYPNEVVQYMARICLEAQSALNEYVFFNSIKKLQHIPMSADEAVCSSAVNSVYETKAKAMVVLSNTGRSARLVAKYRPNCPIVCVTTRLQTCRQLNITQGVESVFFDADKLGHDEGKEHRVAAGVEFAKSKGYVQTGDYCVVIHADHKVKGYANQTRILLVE
# Test: qHTS Assay for Inhibitors of Leishmania Mexicana Pyruvate Kinase (LmPK)
# Conditions: purified LmPK, Kinase-Glo ATP luminescence, 1 h; series mostly up to 57.5 µM; activity change, negative = inhibition: at the top concentration
# Description: NIH Chemical Genomics Center [NCGC] Malcolm Walkinshaw, Hugh Morgan, Linda Gilmore University of Edinburgh, UK MLPCN Grant: 1 R03 MH085697-01 NCGC Assay Overview: Pyruvate kinase (L. Mexicana) (LmPK) enzyme was supplied as a highly purified (>95% pure) sulphate-free preparation from University of Edinburgh, UK and assayed for its ability to generate ATP from ADP using phosphoenolpyruvate (PEP) as a substrate. ATP generation was detected in a coupled reaction by luciferase-mediated luminescence, an ATP-dependent process. […] The enzyme was assayed at an intermediate level of activity to screen for both inhibitors and activators.
# NCGC Assay Protocol Summary: Three uL of enzyme mix (kept on ice) in assay buffer (50 mM Imidazole pH7.2, 50 mM KCl, 7 mM MgCl2, 0.01% Tween 20, 0.05% BSA) containing PEP (0.5 mM final concentration) and LmPK (0.1 nM final concentration) was dispensed into white solid bottom 1,536 well microtiter plates. 23 nL of compound were delivered by a pin tool and 1 uL of ADP mix in assay buffer (r.t; 0.1 mM final ADP concentration) was added. Plates were incubated at room temperature for 1 hour. Two uL of detection mix (Kinase-Glo, Promega; at 4 degree Celsius protected from light) was added and luminescence read by a ViewLux (Perkin Elmer) at 1 second exposure/plate. Data were normalized to the uninhibited and AC100 inhibition (no enzyme). To monitor activation, the first column contained a five-fold concentration of LmPK (0.5 nM).
# % is scaled to controls: 0 for no effect and ±100 for the full control effect; potency is read from the fitted curve at half-maximal effect.
SMILES,"activity change, negative = inhibition",Potency
COc1ccc(OCc2n[nH]c(=S)n2N)cc1,1.04% (inactive),
Cc1ccc(OCc2n[nH]c(=S)n2-c2ccc(C)cc2)cc1,2.55% (inactive),
CCOc1ccc(N/C=C/C(=O)c2ccccc2)cc1,-1.4% (inactive),
COc1ccc(OCCC(=O)c2ccc(OC)cc2)cc1,1.36% (inactive),
CC1CCC2CCCCC2N1C(=O)c1cc([N+](=O)[O-])cc([N+](=O)[O-])c1 (configuration not stated),-2.35% (inactive),
Cc1cnc(NC(=O)CSc2c(Cl)cccc2Cl)s1,0.4% (inactive),
Cc1cc(S(=O)(=O)N2CCOCC2)ccc1OCC(=O)Nc1cccc(C(F)(F)F)c1,5.38% (inactive),
C[C@H](NC(=O)C1CCN(S(=O)(=O)c2ccccc2)CC1)C(=O)NCc1ccccc1,7.11% (inactive),
CC1(C(=O)NNC(=S)NCC2CCCO2)CC1(Cl)Cl (configuration not stated),-6.61% (inactive),
COc1ccc(-c2nc(-c3ccccc3)no2)c(OC)c1,,14.1 µM (active)
CC(C)(C)C1C/C(=C/c2ccco2)C(=O)/C(=C/c2ccco2)C1 (configuration not stated),2.93% (inactive),
O=C(NCc1cccnc1)c1cccc(-c2cc3ccccc3oc2=O)c1,4.26% (inactive),
O=C(c1cc(-c2ccc(O)cc2)on1)N1CCOCC1,-7.59% (inactive),
C(=N\N1CCN(c2ccccn2)CC1)/C1=C(N2CCOCC2)C(=C/c2ccccc2)/CC1,0.842% (inactive),
Cc1cccc(NC(=O)C2CCCN(C(=O)Nc3ccc(F)cc3)C2)c1C (configuration not stated),1.61% (inactive),
COc1cccc(/C=C/c2ccc3ccccc3n2)c1OC(C)=O,,25.1 µM (active)
CCn1c(CSCc2c(Cl)cccc2Cl)n[nH]c1=S,,15.8 µM (active)
COc1cc(SC)ccc1C(=O)Nc1nc(C)cs1,,10 µM (active)
Brc1ccc2nc(N3CCCC3)sc2c1,-0.864% [at 11.5 µM] (inactive),
COc1ccccc1OCc1nc2ccccc2s1,,15.8 µM (active)
O=C(CN1CCCCCC1)Nc1ccc(Br)cc1[N+](=O)[O-],-3.41% (inactive),
COc1cc(C(C)=O)ccc1OC(=O)CN1C(=O)c2ccccc2C1=O,3.8% (inactive),
Cc1ccc(-c2nc3ccccc3[nH]2)cc1N,,15.8 µM (active)
CSCCC(NS(=O)(=O)c1ccccc1F)C(=O)N1CC=C(c2ccccc2)CC1 (configuration not stated),-4.3% (inactive),
CCOC(=O)C(C)n1cnc2c(nnn2-c2ccc(F)cc2)c1=O (configuration not stated),-2.05% (inactive),
Cc1nc(NC(=O)c2ccc3c(c2)OCCO3)ccc1Br,-11.3% (inactive),

SMILES,"activity change, negative = inhibition",Potency
CC(=O)Nc1ccc(NS(=O)(=O)c2ccc3c(c2)NC(=O)CC(=O)N3)cc1,-2.09% (inactive),
Cc1ccc(C(=O)O/N=C(\N)c2ccccn2)cc1Cl,-8.52% (inactive),
NNC(=O)CNC(c1ccccc1)c1cc(Cl)ccc1NC(=O)c1ccccc1 (configuration not stated),-0.937% (inactive),
O=C(Nc1cccc([N+](=O)[O-])c1)c1ccc2c(c1)OCO2,-0.962% (inactive),
C[C@H]1Cc2c(COc3ccccc3)nc3c(c2CO1)CN(C(=O)NCc1ccco1)CC3,4.14% [at 11.5 µM] (inactive),
CC(C)(C)c1ccc(Cn2nnc3c(=O)[nH]c(C4CCCN(C(=O)c5ccco5)C4)nc32)cc1 (configuration not stated),4.01% (inactive),
COc1ccc(NC(=O)c2cc(-c3ccc(C)cc3)on2)cc1,0.318% (inactive),
CCN(CC)S(=O)(=O)c1ccc(-c2cn3ccc(C)cc3n2)cc1,6.04% (inactive),
O=c1[nH]c2ccccc2n2c(-c3ccccc3)nnc12,,3.16 µM (active)
CCCCCCCC1=Cc2ccc(F)cc2C(C(C(=O)OC)C(=O)OC)N1C(=O)OC (configuration not stated),-1.7% [at 11.5 µM] (inactive),
CCOC(=O)c1cc(S(=O)(=O)NCCc2ccc(OC)c(OC)c2)cn1C,10.7% (inactive),
C=CCN1c2ccccc2[C@]23C[C@@H](C(=O)OC)N(S(=O)(=O)c4ccc([N+](=O)[O-])cc4)C2=NC(C(=O)OC)=C(C(=O)OC)[C@H]13,-3.12% [at 11.5 µM] (inactive),
CCn1c(SCC(=O)NC2CCCC2)nnc1-c1ccoc1C,-1.22% (inactive),
COc1ccc(OC)c(-n2c(=S)[nH]c3cc(C(=O)N4CCCCC4)ccc3c2=O)c1,-8.77% (inactive),
COCCCNC(=S)NC(=O)c1ccc([N+](=O)[O-])cc1,0.0876% (inactive),
Cc1cccc(/C(N)=N/OC(=O)c2ccccc2Cl)c1,,11.2 µM (active)
COc1ccc(C2=NOC3(CC(=O)N(c4ccc(C)cc4)C3=O)C2)cc1 (configuration not stated),1.45% (inactive),
Cc1ccnc(NC(=O)c2ccoc2C)c1,,11.2 µM (active)
CCOC(=O)c1c(S(=O)(=O)Nc2cccc(Cl)c2)c(C)n(C)c1C,-1.98% (inactive),
S=c1[nH]nc(-c2cc(-c3ccccc3)n[nH]2)n1/N=C/c1c2ccccc2cc2ccccc12,0.0251% (inactive),
COc1cccc(/C=C2\C=C(c3ccc(C)cc3)OC2=O)c1OC(C)=O,-2.55% (inactive),
O=C(O)CCCCc1nc2ccccc2s1,-1.65% (inactive),
COc1cccc(CNC(=O)C2CCCN(S(=O)(=O)N3CC(C)CC(C)C3)C2)c1 (configuration not stated),2.71% (inactive),
COc1ccccc1CC(=O)Nc1ccc(F)cc1F,-4.93% (inactive),
O=c1oc2ccccc2cc1-c1csc(Nc2ccc(O)cc2)n1,-1.09% (inactive),
COc1ccc(-c2cn3cccnc3n2)cc1,-19.6% (inactive),
